Pf Dd2 inh – P. falciparum Dd2 growth inhibitors, primary screen, SYBR Green fluorescence, single dose replicates; 72 h; active compounds read low; activity change, % at 10 µM; actives 2.3% (n = 94,000); AID 1159554, 2015; in the data active = activity change below about -80%
T cruzi growth-1 – T. cruzi intracellular proliferation inhibitors, primary screen, cell-based, beta-gal Tulahuen parasites, NIH3T3 host, luminescence | T. cruzi beta-gal in NIH3T3, GalScreen luminescence, 90 h | inhibition, % at 8.34 µM | actives 5.9% (n = 77,000);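 active = mean inhibition above about 93%, with at least 55% of replicates each passing it, limit read from the data, passing the limit was not always enough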
C diff HTS – C. difficile growth inhibitors, primary screen, HTS. Clostridium difficile clinical isolate growth, OD600, 24 h; active compounds read low. growth activity, negative = inhibition, % at 16 µg/mL (by protocol). actives 0.25% (n = 86,000);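 active = mean growth activity at or below -80% and every replicate also at or below -80%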
T cruzi growth-2 – T. cruzi intracellular proliferation inhibitors, confirmation, cell-based, NIH3T3 host, beta-gal parasite, luminescence, cherry-pick | T. cruzi beta-gal in NIH3T3, GalScreen luminescence, 90 h | inhibition, % at 8.35 µM | actives 72% (n = 5,600) | shares compounds with T cruzi growth-1 | AID 651739, 2012;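 active = mean replicate inhibition above about 95% and at least 55% of replicates individually reaching it, limit read from the data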
T cruzi growth-3 – inhibitors of intracellular T. cruzi replication, confirmation, NIH3T3 host cells, beta-gal parasites, cherry-pick, set 2 | actives 21% (n = 5,600) | inhibition, % at 2.09 µM | shares compounds with T cruzi growth-1 | T. cruzi beta-gal in NIH3T3, GalScreen luminescence, 90 h;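 active = mean inhibition above about 95%, with at least 55% of replicates also reaching it, limit read from the data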
3T3 cytotox – cytotoxicity in mouse NIH/3T3 fibroblasts, confirmation, cytotoxicity control for T. cruzi proliferation inhibitor project, cell-based, cherry-pick, single point | shares compounds with T cruzi growth-1 | NIH/3T3 viability, CellTiter-Glo ATP luminescence, 90 h | cytotoxicity (signal decrease), % at 8.35 µM | actives 14% (n = 5,600) | AID 651742, 2012;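 active = mean signal decrease across replicates above about 35% based on untreated-well scatter, with enough replicates individually passing, limit read from the data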
3T3 cytotox 2 – NIH/3T3 fibroblast cytotoxicity, confirmation, cytotoxicity control, cell-based, cherry-pick, single point, set 2; shares compounds with T cruzi growth-1; NIH/3T3 viability, CellTiter-Glo ATP luminescence, 90 h; inhibition, % at 24.9 µM; actives 56% (n = 5,600);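 active = mean loss of cell viability signal at or above a set limit, and enough replicates individually reaching it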
Of the large screens only hits and unclear results are named; the others gave an inactive call (follow-up assays come after a bar, where shown). In the library only some 6.7% were active in any assay of this set; here they are far more common.

C[C@@H]1CN([C@@H](C)CO)C(=O)c2cccc(NC(=O)c3ccc(-c4nccs4)cc3)c2O[C@@H]1CN(C)S(=O)(=O)c1ccc(Cl)cc1	none
C[C@@H]1CN([C@H](C)CO)C(=O)c2cc(C#CCc3ccccc3)cnc2O[C@@H]1CN(C)CC1CCOCC1	none
C[C@@H]1CCCCO[C@H](CN(C)C(=O)Nc2ccc(C(F)(F)F)cc2)[C@H](C)CN([C@@H](C)CO)C(=O)c2cc(NS(=O)(=O)c3cccs3)ccc2O1	Pf Dd2 inh inconclusive
CCNC(=O)C[C@H]1C=C[C@@H](NC(=O)C2CCOCC2)[C@@H](CO)O1	none (no result: T cruzi growth-1)
CCN1[C@@H]2c3ccc(-c4cccc(F)c4)c(=O)n3C[C@@H]2[C@@H](CO)[C@@H]1C(=O)N1CCCCC1	none (no result: Pf Dd2 inh)
C[C@@H]1CCCCO[C@@H](CN(C)S(=O)(=O)c2ccc(Cl)cc2)[C@@H](C)CN([C@@H](C)CO)C(=O)c2cc(NC(=O)C3CCCCC3)ccc2O1	Pf Dd2 inh -81, T cruzi growth-1 108 | T cruzi growth-2 108 | T cruzi growth-3 inactive | 3T3 cytotox inactive | 3T3 cytotox 2 inconclusive
CO[C@H]1CN(C)C(=O)c2cc(NS(=O)(=O)c3ccc(C)cc3)ccc2OC[C@@H](C)N(Cc2nccs2)C[C@H]1C	T cruzi growth-1 107 | T cruzi growth-2 104 | T cruzi growth-3 inactive | 3T3 cytotox inactive | 3T3 cytotox 2 40
C[C@H]1CN([C@@H](C)CO)C(=O)CCCn2cc(nn2)CO[C@@H]1CN(C)Cc1ccc(C(=O)Nc2ccccc2N)cc1	none
C[C@H]1CCCCO[C@H](CN(C)C(=O)Nc2ccccc2)[C@@H](C)CN([C@@H](C)CO)C(=O)c2cc(NC(=O)Nc3ccccc3)ccc2O1	T cruzi growth-1 98 | T cruzi growth-2 109 | T cruzi growth-3 inactive | 3T3 cytotox inactive | 3T3 cytotox 2 inactive
C[C@H](CO)N1C[C@H](C)[C@@H](CN(C)C)Oc2c(NC(=O)Nc3ccc4c(c3)OCO4)cccc2C1=O	none (no result: T cruzi growth-1)
C[C@@H]1CN([C@H](C)CO)C(=O)c2cc(-c3cccnc3)cnc2O[C@H]1CN(C)Cc1ccc(Oc2ccccc2)cc1	none
Cc1ccc(S(=O)(=O)N(C)C[C@H]2Oc3c(NC(=O)c4cc(C)nn4C)cccc3C(=O)N([C@H](C)CO)C[C@H]2C)cc1	none
C[C@@H]1CN([C@@H](C)CO)S(=O)(=O)c2ccc(-c3cccc(C#N)c3)cc2O[C@H]1CN(C)C(=O)Nc1cc(F)ccc1F	none (no result: T cruzi growth-1)
CC(C)NC(=O)Nc1ccc2c(c1)C(=O)N([C@H](C)CO)C[C@H](C)[C@@H](CN(C)Cc1ccc(Cl)c(Cl)c1)O2	none
O=C(CN1CCOCC1)NCC[C@H]1CC[C@H](NC(=O)c2ccccc2F)[C@@H](CO)O1	none (no result: C diff HTS)
CS(=O)(=O)Nc1ccc2c(c1)[C@@H]1C[C@@H](CC(=O)N3CCc4ccccc4C3)O[C@@H](CO)[C@@H]1O2	none (no result: T cruzi growth-1)
CC(C)CC#Cc1ccc2c(c1)O[C@@H](CN(C)C(=O)Cc1ccncc1)[C@@H](C)CN([C@@H](C)CO)S2(=O)=O	Pf Dd2 inh inconclusive, T cruzi growth-1 inconclusive | T cruzi growth-2 103 | T cruzi growth-3 inactive | 3T3 cytotox inactive | 3T3 cytotox 2 75
C[C@@H]1CCCCO[C@@H](CN(C)C(=O)Nc2ccc(F)cc2)[C@H](C)CN([C@H](C)CO)C(=O)c2cc(NC(=O)Nc3ccc(F)cc3)ccc2O1	none (no result: T cruzi growth-1, C diff HTS)
Cc1ccc(S(=O)(=O)N(C)C[C@@H]2Oc3ccc(NC(=O)Nc4cccc5ccccc45)cc3C(=O)N([C@@H](C)CO)C[C@@H]2C)cc1	none (no result: C diff HTS)
N#Cc1cccc(-c2ccc([C@@H]3[C@@H](CO)N4CCCCN(C(=O)Nc5cccc(F)c5)C[C@@H]34)cc2)c1	T cruzi growth-1 104 | T cruzi growth-2 110 | T cruzi growth-3 inactive | 3T3 cytotox inactive | 3T3 cytotox 2 87
C[C@H]1CN([C@@H](C)CO)C(=O)c2cccc(NC(=O)CCCCCC(=O)Nc3ccccc3N)c2O[C@@H]1CN(C)CC1CC1	none (no result: T cruzi growth-1)
COc1ccccc1-c1ccc2c(c1)O[C@@H](CN(C)S(=O)(=O)c1ccccc1)[C@H](C)CN([C@H](C)CO)S2(=O)=O	Pf Dd2 inh -82, T cruzi growth-1 inconclusive | T cruzi growth-2 105 | T cruzi growth-3 inactive | 3T3 cytotox 37 | 3T3 cytotox 2 39
